In the library only some 7% were active in any assay of this set; here they are far more common.
ATXN2 expr inh = ATXN2 expression inhibition | Potency, µM (highest dose often 57 µM), inactives show at the top dose activity change, negative = inhibition, usual class: inhibitors | HEK-293 ATXN2-luciferase reporter, luminescence, 24 h | 360,000 compounds, 0.72% hits; also: potency is read from the fitted curve at half-maximal effect; % is scaled to controls: 0 for no effect and ±100 for the full control effect; nearly all actives have a fitted effect of over 55% in size
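ATXN2-luciferase reporter cells (luciferase flanked by upstream and downstream ATXN2 gene portions) were treated 24 h at 37 °C with compounds at up to 57 uM. SteadyGlo luminescence gave expression; GF-AFC fluorescence gave viability.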
D3 ag = activates the human D3 dopamine receptor | 410,000 compounds, 0.58% hits | P35462 | max activation, % | D3R DiscoveRx beta-arrestin cells, luminescence, 90 min | AID 652048; in the data active = max activation above about 30%; also: 0% is about no effect
Target sequence (P35462 whole entry, looked up): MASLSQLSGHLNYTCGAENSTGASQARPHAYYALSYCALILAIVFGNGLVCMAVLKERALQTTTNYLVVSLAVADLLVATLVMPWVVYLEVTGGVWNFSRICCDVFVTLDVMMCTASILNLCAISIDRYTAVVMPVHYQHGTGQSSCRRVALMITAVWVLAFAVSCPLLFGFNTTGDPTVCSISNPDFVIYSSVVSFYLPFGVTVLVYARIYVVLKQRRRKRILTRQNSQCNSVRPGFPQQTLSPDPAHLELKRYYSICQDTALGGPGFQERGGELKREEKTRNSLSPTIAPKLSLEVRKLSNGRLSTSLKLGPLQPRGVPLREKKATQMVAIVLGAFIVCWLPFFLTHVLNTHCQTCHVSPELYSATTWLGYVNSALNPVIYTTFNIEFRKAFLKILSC
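Cells at 1500/well, incubated overnight, then treated with pinned compounds (dopamine as control) for 90 min at 37 degrees C. DiscoveRx reagent added for 30 - 60 minutes at room temperature; luminescence read.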
DRD3 antagonist = antagonists of human D3 dopamine receptor. P35462. D3R cells, DiscoveRx beta-arrestin luminescence, antagonist mode; active compounds read low. max response, negative = inhibition, %. 360,000 compounds, 2.5% hits. AID 652054; in the data active = max response below about -50%; inconclusive = no clear call, values can overlap the other calls; also: % is scaled to controls: 0 for no effect and ±100 for the full control effect
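Cells plated overnight at 1500 cells/well, then exposed to library compounds with dopamine controls for 90 minutes at 37 degrees C. DiscoveRx reagent added for 30–60 minutes at room temperature; luminescence read, quantitative HTS format.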
ATXN viability = reduces viability in counter-screen for ATXN expression inhibitors. AID 651635. Potency, µM (titrated, usually from 56.7 µM), hits mostly cytotoxic. S2 cells (HEK-293 line with an ATXN2-luciferase reporter) viability, CellTiter-Fluor protease fluorescence, 24 h. 400,000 compounds, 0.49% hits; also: potency is read from the fitted curve at half-maximal effect; nearly all actives have a fitted effect of over 40% in size
a7 integrin act = activators of alpha7 integrin expression for muscular dystrophy; alpha7betagal myoblasts, beta-gal FDG fluorescence, 48 h; Potency, µM (series often up to 38.3 µM), for the others: top-dose activation, actives largely listed as activators; 350,000 compounds, 0.064% hits;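 also: potency is read from the fitted curve at half-maximal effect; 100% = response of the positive control SU9516; nearly all actives have a fitted effect of over 60% in size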
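Alpha7betagal+/- myoblasts (passage 13) were plated 16-24 hr, then exposed to compounds (1:260 dilution of DMSO stock) for 48 hours at 37C. After MPER lysis, β-galactosidase reporter activity was read as FDG fluorescence (ex 480/em 540) after 30 minutes.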
IL1B secr inh = inhibitors of inflammasome signaling (IL-1 beta secretion); THP-1 LPS/ATP IL-1B secretion, AlphaLISA, 16 h; active compounds read low; activity change, % at 57.5 µM; 360,000 compounds, 4.7% hits; in the data active = activity change below about -50%; inconclusive = mostly about -30% to -49%; also: % is scaled to controls: 0 for no effect and ±100 for the full control effect
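THP-1 cells pretreated 1 hr with compounds (up to 57.5 uM final), then stimulated with LPS (250 ng/mL final) plus ATP (1.25 mM final); secreted IL-1B measured by AlphaLISA after 16 hr, decreased signal indicating inhibition.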
An asterisk follows results filed as active; i = inactive; ? = inconclusive; . = no result given; ! = not confirmed by another sample; [ ] = another dose, or the depositor's remark. Unless noted, calls follow the shape of the dose curve; as a rule, active = well fitted curve in the direction sought with a large enough effect; inconclusive = small, poorly fitted or top-dose-only effect, or another doubt; inactive = no such curve, though single readings can be large; an effect the other way counts as inactive or inconclusive.

SMILES	ATXN2 expr inh	D3 ag	DRD3 antagonist	ATXN viability	a7 integrin act	IL1B secr inh
Cc1ccc(/C=C/C(=O)c2c(C)nc3ccccn23)cc1	40%	1	25	i	-57%	-95*
Cc1noc2ncnc(N3CCCC(C(=O)Nc4cccc(C(F)(F)F)c4)C3)c12 (stereo not given)	20µM*	4	.	.	.	.
CCn1nc(C(=O)Nc2ccc(Cl)c(S(=O)(=O)N3CCOCC3)c2)c2ccccc2c1=O	-4%	-13	0	i	-10%	16
CCOC(=O)c1sc(NC(=O)/C=C/c2cnn(CC)c2C)c(C(=O)OCC)c1C	?	36*	16	i	-21%[7.66 µM]	?
CCc1ccc2[nH]c(C)c(CN3CCCCCC3)c(=O)c2c1	.	-16	-18	i	-14%	8
CN(C(=O)c1ccc(OC2CCN(CCc3ccccc3)CC2)cc1)C1CCOCC1	.	-21	-83*	?	-13%	-7
COc1ccccc1N1C(N)=NC(N)=NC1(C)C	-1%	-11	-53*!	i	?	24
COc1ccc(C)cc1NC(=O)COC(=O)c1c(C)nn(-c2ccccc2)c1C	22µM*	23	32	?	27%	-4
Cc1nc(/C(N)=N/OC(=O)c2c(-c3ccccc3Cl)noc2C)cs1	-32%	-4	2	i	25%	-89*
CCCCC1=CC2=CC(=O)C(C)(OC(=O)CC)C(=O)C2=CN1c1ccc(OC)cc1 (stereo not given)	1%	2	-8	i	34%	25
O=C(CCNc1n[nH]c(=O)[nH]c1=O)N/N=C/c1ccccc1Br	-19%	0	-12	i	-8%	-4
CN(CCO)c1cc(Sc2nc3ccccc3s2)c2nonc2c1[N+](=O)[O-]	10µM*	-37	-84*	14µM*	-43%[7.66 µM]	-17
COc1ccc(CCNC(=O)c2nnn(CC(=O)Nc3ccccc3)c2N)cc1OC	-10%	-5	19	i	-19%	225
COc1ccc(S(=O)(=O)N(C)C[C@H]2Oc3ccc(NS(=O)(=O)c4c(C)noc4C)cc3C(=O)N([C@H](C)CO)C[C@@H]2C)cc1	7%	1	-20	i	7%	-4
CC1CCCC(C)N1C(=O)C1CC(c2ccc(F)cc2)=NO1 (stereo not given)	39%	23	-20	i	-13%	-23
CC(C)c1ccc(OCC(=O)Nc2c(C(=O)c3ccc(F)cc3)oc3ccccc23)cc1	3%	5	.	i	.	.
Cc1noc(C)c1NC(=O)Nc1cccc2c1O[C@H](CN(C)S(=O)(=O)c1ccccc1)[C@@H](C)CN([C@H](C)CO)C2=O	2%	-1	27	i	-43%	-3
COc1ccc(C(CCN2CCCC(C)C2)c2c(OC)cc(OC)c3c(-c4ccccc4)cc(=O)oc23)cc1 (stereo not given)	?	-56	-53*	.	-42%	-26
Cc1ccc(S(=O)(=O)N2C[C@H]3[C@H]4C(=O)N(C5CCCCC5)C(=O)[C@H]4CC(=O)[C@H]3[C@@H]2c2cccc3ccccc23)cc1	3%	7	49	?	.	-14
COc1cc(NC(=O)Cc2ccccc2)cc(OC)c1	1%	3	13	i	9%	-15
CC1CC(C)CN(CCCNC(=O)c2ccc3c(c2)N(Cc2ccccc2)C(=O)c2ccccc2S3=O)C1 (stereo not given)	.	-20	-72*	28µM*	-45%	?
CCCCn1c(CNC(=O)c2ccc(OC)cc2)nnc1SCC(=O)Nc1ccccc1	-1%	3	.	i	.	.
CCCc1nc2ccccc2c(C(=O)OCC(=O)Nc2ccc(S(=O)(=O)N3CCOCC3)cc2)c1CC	?	32*	36	?	-66%	-67*
Cc1cc(C)cc(OCC(=O)Nc2ccc(N3CCN(S(C)(=O)=O)CC3)cc2)c1	1%	4	21	i	8%	-10
Cc1ccccc1NC(=S)NC(NC(=O)COc1ccccc1)C(Cl)(Cl)Cl (stereo not given)	35%	-7	-24	i	13%	0
SMILES	ATXN2 expr inh	D3 ag	DRD3 antagonist	ATXN viability	a7 integrin act	IL1B secr inh
CCN1CCOC(=O)C1CC(=O)Nc1cc(Cl)ccc1C (stereo not given)	.	8	.	.	.	.
CC(=O)Nc1ccc(NC(=O)CN(c2ccc(C(C)C)cc2)S(=O)(=O)c2ccccc2)cc1	.	3	15	i	1%	-16
O=C(N1CCCCC1)C12CC3CC(C1)CC(C(=O)N1CCCCC1)(C3)C2	-7%	11	0	i	3%	3
Cc1nn(Cc2ccccc2Cl)c(C)c1C(=O)NCCN1C(=O)S/C(=C\c2ccccc2)C1=O	20%[11.3 µM]	4	12	i	-34%	-17
NC(=O)c1nsc(C(=O)N(c2cccc(F)c2)C(C(=O)NCC2CCCO2)c2cccs2)c1N (stereo not given)	0%	4	17	i	-35%	-14
CC(O)c1cccc(-c2ccc(CN3C[C@]4(CO)O[C@@H](CO)C[C@@H]4S3(=O)=O)cc2)c1 (stereo not given in full)	2%	45*	3	i	8%	-3
Cn1c(N)c(C(=O)COC(=O)c2cc(C3CC3)nc3ccccc23)c(=O)n(C)c1=O	0%	36*	125	i	2%	-4
O=C(NN=C1CCCC1)c1cc(O)cc(O)c1	2%	4	-3	i	29%	6
COC(=O)c1cc(-c2ccc(Cl)cc2)c2c(=O)[nH]c(=O)n(C)c2n1	1%	7	.	i	.	.
CCN(CC)C(=O)c1scc2c1OCCO2	1%	-4	?	i	8%	-56*
CCC(COC)NC(=O)c1cnn(-c2ncc3c(n2)-c2ccccc2CC3)c1C (stereo not given)	.	.	.	i	.	.
CCN1C(=O)C(CC(=O)Nc2ccc(F)cc2)N(CCCN2CCN(c3ccc(F)cc3)CC2)C1=S (stereo not given)	-16%	-9	-17	i	-43%	?
O=C1CCCCCN1Sc1ccccc1	0%	-2	25	i	-7%	-101*
COc1ccc(CCC(C)NCC2CCCCC2)cc1 (stereo not given)	-1%	-11	-70*	i	10%	-18
CCCCCn1c(CNC(=O)c2cccs2)nc2ccccc21	-10%	-28	?	i	4%	-54*
COc1ccc2nc(C)cc(N/N=C/c3ccc(F)cc3)c2c1	?	4	3	?	-54%	-99*
C/C=C(/C)C(=O)O[C@@H]1c2c(ccc3ccc(=O)oc23)OC(C)(C)[C@@H]1OC(=O)/C(C)=C\C	?	47*	3	?	-37%	?
O=C(Oc1ccccc1)c1cccc2cccnc12	-20%	-6	-54*	i	-31%	-3
OCC(CO)(CO)n1cnnn1	3%	4	-15	i	-5%	0
COc1ccc(CNC(=O)c2cc(C)nc3ccccc23)cc1OC	-11%	8	-2	i	-24%	35
COc1cccc(NC(=O)Cc2ccc3ccccc3c2)c1	2%	0	-16	i	?	-20

Source: PubChem (National Center for Advancing Translational Sciences (NCATS))
